# Where “and” joins values, the source holds several entries; their conditions need not be identical. Equal values may be shown once. A structure can be active in one record and inactive in another. Calls of active or inactive are those of the source. Rule for the calls: active = hit-call score of the fitted dose curve at least 0.9, where 1 is the maximum; inactive = score below 0.9.
# Test system: not listed separately
# Assay: ATG_Sox_CIS: Attagene CIS-FACTORIAL HepG2 Assay for human SRY-box transcription factor (SOX) (AID 2282960)
# Conditions: HepG2 Attagene cis-factorial SOX reporter, mRNA; actives raise or lower the signal
# How it was run: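 HepG2 cells transiently transfected with cis-element-driven multiple reporter transcription units, dosed 24 h; reporter mRNA measured by RT-PCR, FAM labelling, HpaI digestion and capillary electrophoresis. Bidirectional fit versus DMSO baseline.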
SMILES,outcome,AC50
CCCCCCCCCC[N+](C)(C)CCCCCCCCCC,inactive,–
CCCCCCCCOC(=O)c1ccccc1C(=O)OCCCCCCCC,inactive,–
CCSC(=O)N(CC)C1CCCCC1,inactive,–
CCCN(CCC)N=O,inactive,–
C=CC(N)=O,inactive,–
Clc1ccc(C(c2ccccc2Cl)C(Cl)(Cl)Cl)cc1 (configuration not stated),inactive,–
Nn1cnnc1,inactive,–
CCC(C)(CC)c1cc(NC(=O)c2c(OC)cccc2OC)on1,inactive,–
Oc1c(Cl)c(Cl)c(Cl)c(Cl)c1Cl,inactive,23.5 µM (active) and 31.3 µM (active)
CC(C)(O)C(=O)Nc1ccc([N+](=O)[O-])c(C(F)(F)F)c1,inactive,–
Cc1ccccc1CO[C@@H]1C[C@@]2(C(C)C)CC[C@]1(C)O2,inactive,–
Cc1cc(O)ccc1Cl,inactive,–
CC(c1ccc(O)cc1)(c1ccc(O)cc1)c1ccc(O)cc1,inactive,–

# Molecular target: Transcription factor Sp1 (Homo sapiens) (UniProt P08047)
# Assay: ATG_Sp1_CIS: Attagene CIS-FACTORIAL HepG2 Assay for human Specificity Protein 1 (Sp1) (AID 2282961)
# Conditions: HepG2 Sp1 cis-reporter transcription, actives raise or lower the signal
# How it was run: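 HepG2 cells transiently transfected with multiple reporter transcription units driven by cis-regulatory elements; Sp1-responsive reporter mRNA measured 24 h after dosing by RT-PCR and capillary electrophoresis fluorescence, fitted bidirectionally against DMSO baseline.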
# Sequence of Transcription factor Sp1 (Homo sapiens) (P08047 whole entry, looked up): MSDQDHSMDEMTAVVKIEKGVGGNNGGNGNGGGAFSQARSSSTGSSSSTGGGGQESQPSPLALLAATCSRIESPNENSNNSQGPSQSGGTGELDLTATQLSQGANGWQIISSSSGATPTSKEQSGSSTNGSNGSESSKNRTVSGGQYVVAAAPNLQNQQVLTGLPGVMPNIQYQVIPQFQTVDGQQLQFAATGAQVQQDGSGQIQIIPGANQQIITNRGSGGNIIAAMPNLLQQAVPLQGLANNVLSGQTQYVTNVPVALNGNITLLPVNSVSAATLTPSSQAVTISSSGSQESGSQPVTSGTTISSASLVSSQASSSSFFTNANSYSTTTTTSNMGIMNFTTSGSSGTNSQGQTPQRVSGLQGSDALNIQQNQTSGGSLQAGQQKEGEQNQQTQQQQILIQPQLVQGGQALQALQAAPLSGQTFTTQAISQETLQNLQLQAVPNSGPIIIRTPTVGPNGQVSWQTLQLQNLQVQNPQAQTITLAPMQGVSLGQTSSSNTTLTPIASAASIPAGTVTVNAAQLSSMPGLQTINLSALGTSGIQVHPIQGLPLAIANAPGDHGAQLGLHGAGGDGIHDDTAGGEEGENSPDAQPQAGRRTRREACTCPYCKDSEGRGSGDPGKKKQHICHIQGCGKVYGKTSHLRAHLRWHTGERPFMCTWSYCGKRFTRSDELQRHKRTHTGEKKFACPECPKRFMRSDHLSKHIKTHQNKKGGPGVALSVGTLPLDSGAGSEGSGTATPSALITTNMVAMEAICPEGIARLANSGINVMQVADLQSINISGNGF
SMILES,outcome,AC50
Sc1ccccc1,inactive,–
O=C(O)C(F)(F)C(F)(F)C(F)(F)C(F)(F)C(F)(F)C(F)(F)C(F)(F)C(F)(F)F,inactive,–
CCC(=O)O[C@H]1CC[C@H]2[C@@H]3CCC4=CC(=O)CC[C@]4(C)[C@H]3CC[C@]12C,inactive,164 µM (active) and 181 µM (active)
CC#Cc1cc(C)nc(Nc2ccccc2)n1,inactive,–
CN(C)CCO,inactive,–
ClC1=C(Cl)[C@]2(Cl)[C@@H]3[C@@H]4C[C@@H]([C@H]5O[C@@H]45)[C@@H]3[C@@]1(Cl)C2(Cl)Cl,inactive,–
ClC(Cl)=C(c1ccc(Cl)cc1)c1ccc(Cl)cc1,–,95.5 µM (active) [middle of 4 runs]
CC(C)(c1ccccc1)c1ccc(O)cc1,inactive,51.9 µM (active) and 53.1 µM (active)
CCOCCOC(C)=O,inactive,–
Oc1ccc(Cl)cc1Cl,inactive,–
Clc1ccc(Cl)cc1,inactive,–
O=C(O)C(F)(F)C(F)(F)C(F)(F)C(F)(F)C(F)(F)C(F)(F)C(F)(F)C(F)(F)C(F)(F)F,inactive,–
O=C(N[C@H]1CN2CCC1CC2)c1cc2ccoc2cn1,inactive,–
Cc1cccc([N+](=O)[O-])c1,inactive,–
Cc1ccc(O)c(C)c1,inactive,–
Cc1cccc(C)c1N,inactive,–
c1cc2ccc3cccc4ccc(c1)c2c34,inactive,–

SMILES,outcome,AC50
C1CC2OC2CC1C1CO1 (configuration not stated),inactive,–
Cc1cc2c3c(c1)C(c1ccccc1)=N[C@@H](NC(=O)c1ccncc1)C(=O)N3CC2,–,181 µM (active)
NS(=O)(=O)C(F)(F)C(F)(F)C(F)(F)C(F)(F)C(F)(F)C(F)(F)C(F)(F)C(F)(F)F,–,24.4 µM (active) and 38.7 µM (active) and 27.6 µM (active)
CCCCCCCCCC[N+](C)(C)CCCCCCCCCC,–,190 µM (active)
CCCCCCCCOC(=O)c1ccccc1C(=O)OCCCCCCCC,inactive,–
CCSC(=O)N(CC)C1CCCCC1,inactive,–
CCCN(CCC)N=O,inactive,–
C=CC(N)=O,inactive,–
Clc1ccc(C(c2ccccc2Cl)C(Cl)(Cl)Cl)cc1 (configuration not stated),inactive,70.5 µM (active)
Nn1cnnc1,inactive,–
CCC(C)(CC)c1cc(NC(=O)c2c(OC)cccc2OC)on1,inactive,–
Oc1c(Cl)c(Cl)c(Cl)c(Cl)c1Cl,–,20.7 µM (active) and 27.9 µM (active) and 166 µM (active)
CC(C)(O)C(=O)Nc1ccc([N+](=O)[O-])c(C(F)(F)F)c1,inactive,–
Cc1ccccc1CO[C@@H]1C[C@@]2(C(C)C)CC[C@]1(C)O2,inactive,–
Cc1cc(O)ccc1Cl,inactive,–
CC(c1ccc(O)cc1)(c1ccc(O)cc1)c1ccc(O)cc1,–,19.6 µM (active)

# Test system: not listed separately
# Assay: ATG_SREBP_CIS: Attagene CIS-FACTORIAL HepG2 Assay for human Sterol Regulatory Element Binding (SREBP) (AID 2282962)
# Conditions: HepG2 Attagene cis-factorial SREBP reporter, mRNA; actives raise or lower the signal
# How it was run: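 Readout: fluorescent reporter-transcript peaks resolved by capillary electrophoresis after RT-PCR. Cells were human HepG2 carrying transfected cis-promoter reporter constructs, dosed for 24 h. Gain or loss of signal was fitted against DMSO controls.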
SMILES,outcome,AC50
Sc1ccccc1,inactive,–
O=C(O)C(F)(F)C(F)(F)C(F)(F)C(F)(F)C(F)(F)C(F)(F)C(F)(F)C(F)(F)F,inactive,–
CCC(=O)O[C@H]1CC[C@H]2[C@@H]3CCC4=CC(=O)CC[C@]4(C)[C@H]3CC[C@]12C,–,137 µM (active) [middle of 4 runs]
CC#Cc1cc(C)nc(Nc2ccccc2)n1,inactive,–
CN(C)CCO,inactive,–
ClC1=C(Cl)[C@]2(Cl)[C@@H]3[C@@H]4C[C@@H]([C@H]5O[C@@H]45)[C@@H]3[C@@]1(Cl)C2(Cl)Cl,inactive,–
ClC(Cl)=C(c1ccc(Cl)cc1)c1ccc(Cl)cc1,inactive,130 µM (active) and 169 µM (active)
CC(C)(c1ccccc1)c1ccc(O)cc1,inactive,–
CCOCCOC(C)=O,inactive,–
Oc1ccc(Cl)cc1Cl,inactive,–
Clc1ccc(Cl)cc1,inactive,–
O=C(O)C(F)(F)C(F)(F)C(F)(F)C(F)(F)C(F)(F)C(F)(F)C(F)(F)C(F)(F)C(F)(F)F,inactive,–
O=C(N[C@H]1CN2CCC1CC2)c1cc2ccoc2cn1,inactive,–
Cc1cccc([N+](=O)[O-])c1,inactive,–
Cc1ccc(O)c(C)c1,inactive,–
Cc1cccc(C)c1N,inactive,–
c1cc2ccc3cccc4ccc(c1)c2c34,inactive,–

SMILES,outcome,AC50
C1CC2OC2CC1C1CO1 (configuration not stated),inactive,–
Cc1cc2c3c(c1)C(c1ccccc1)=N[C@@H](NC(=O)c1ccncc1)C(=O)N3CC2,–,19.9 µM (active)
NS(=O)(=O)C(F)(F)C(F)(F)C(F)(F)C(F)(F)C(F)(F)C(F)(F)C(F)(F)C(F)(F)F,inactive,38.9 µM (active) and 50 µM (active)
CCCCCCCCCC[N+](C)(C)CCCCCCCCCC,–,3.63 µM (active)
CCCCCCCCOC(=O)c1ccccc1C(=O)OCCCCCCCC,inactive,–
CCSC(=O)N(CC)C1CCCCC1,inactive,–
CCCN(CCC)N=O,inactive,–
C=CC(N)=O,inactive,–
Clc1ccc(C(c2ccccc2Cl)C(Cl)(Cl)Cl)cc1 (configuration not stated),inactive,93.9 µM (active)
Nn1cnnc1,inactive,–
CCC(C)(CC)c1cc(NC(=O)c2c(OC)cccc2OC)on1,–,10.8 µM (active)
Oc1c(Cl)c(Cl)c(Cl)c(Cl)c1Cl,inactive,50 µM (active) and 83.2 µM (active)
CC(C)(O)C(=O)Nc1ccc([N+](=O)[O-])c(C(F)(F)F)c1,inactive,–
Cc1ccccc1CO[C@@H]1C[C@@]2(C(C)C)CC[C@]1(C)O2,–,14.7 µM (active)
Cc1cc(O)ccc1Cl,inactive,–
CC(c1ccc(O)cc1)(c1ccc(O)cc1)c1ccc(O)cc1,–,2.64 µM (active)
